In PubChem BioAssay (Tox21):
“And” between values parts separate entries of the source, which are not always exact repeats. Equal values may be shown once. Inconclusive results are not listed. Entries that show only a call come without a potency. Some structures have more than one record in an assay (separate samples or runs), and their calls can disagree. The source made the active and inactive calls. The call rests on the fitted dose curve; in most records, active means well fitted curve in the direction sought with a large enough effect in the repeat runs; inconclusive means weak or mixed curves; inactive means no such curve, though single readings can be large; an effect the other way counts as inactive or inconclusive.

Key:
[1] = A CellTox Green Cytotoxicity Assay to monitor cytotoxicity in HEK293 cells - 40 hour (AID 1224871); further: nearly all actives have a fitted effect of over 45% in size; further: potency means the concentration at half of the fitted maximal effect
Outline: (§1)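 Fluorescence intensity, read at 0, 8, 16, 24, 32 and 40 h of compound treatment, reflected dye binding to DNA of dead HEK293 cells; compounds (23 nL, DMSO) were added 5 h after plating cells with reagent.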

[2] = qHTS RealTime-Glo MT Cell Viability Assay in HEK293 cells - 16 hour (AID 1224872); further: nearly all actives have a fitted effect of over 50% in size; further: potency means the concentration at half of the fitted maximal effect
Outline: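 Viability tracked continuously by luminescence as live cells reduce a prosubstrate for NanoLuc; HEK293 cells preincubated 5 h, compound-treated at 37 C, and read at 0, 8, 16, 24, 32 and 40 h.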

[3] = qHTS RealTime-Glo MT Cell Viability Assay in HepG2 cells - 8 hour (AID 1224873); further: nearly all actives have a fitted effect of over 55% in size; further: potency means the concentration at half of the fitted maximal effect
Outline: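 HepG2 cells (600/well) mixed with RealTime-Glo MT reagent, settled 5 h at 37 C/5% CO2 before compound addition. Nonlytic NanoLuc luminescence from viable-cell prosubstrate reduction read repeatedly during 40 h treatment at 37 C.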

[4] = qHTS RealTime-Glo MT Cell Viability Assay in HEK293 cells - 40 hour (AID 1224874); settings: RealTime-Glo luminescence; max response: stronger effect = lower value; further: nearly all actives have a fitted effect of over 50% in size; further: potency means the concentration at half of the fitted maximal effect
Outline: (§2)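 Viable HEK293 cells reduce a cell-permeant prosubstrate; the product diffuses out and is consumed by NanoLuc in the medium to give light. Compounds went in after a 5 h incubation and plates were read over the treatment course.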

[5] = A CellTox Green Cytotoxicity Assay to monitor cytotoxicity in HepG2 cells - 16 hour (AID 1224876); further: nearly all actives have a fitted effect of over 45% in size; further: potency means the concentration at half of the fitted maximal effect
Outline: (§3)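 Using 1536-well format, dye-containing HepG2 suspension was seeded, allowed 5 h at 37 C/5% CO2, dosed by pintool with compounds, positive and negative controls, and imaged for fluorescence across 40 h.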

[6] = qHTS RealTime-Glo MT Cell Viability Assay in HepG2 cells - 32 hour (AID 1224877); further: nearly all actives have a fitted effect of over 55% in size; further: potency means the concentration at half of the fitted maximal effect
Outline: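 Viability was tracked continuously by NanoLuc luminescence from prosubstrate reduced by living HepG2 cells, at successive time points over 40 h of compound exposure. Cells with reagent were preincubated 5 h at 37 °C before compound addition.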

[7] = A CellTox Green Cytotoxicity Assay to monitor cytotoxicity in HepG2 cells - 24 hour (AID 1224878); further: nearly all actives have a fitted effect of over 45% in size; further: potency means the concentration at half of the fitted maximal effect
Outline: as §3

[8] = qHTS RealTime-Glo MT Cell Viability Assay in HEK293 cells - 0 hour (AID 1224880); further: top concentration of the series differs between compounds; nearly all actives have a fitted effect of over 45% in size
Outline: as §2

[9] = A CellTox Green Cytotoxicity Assay to monitor cytotoxicity in HEK293 cells - 24 hour (AID 1224875)
Outline: as §1

[10] = A CellTox Green Cytotoxicity Assay to monitor cytotoxicity in HepG2 cells - 40 hour (AID 1224879); further: nearly all actives have a fitted effect of over 40% in size; further: potency means the concentration at half of the fitted maximal effect
Outline: as §3

SMILES | Potency [1] | Potency [2] | Potency [3] | max response [4] | Potency [5] | Potency [6] | Potency [7] | Potency [8] | Potency [9] | Potency [10] | Potency [4]
O=C(Cl)c1cccc(C(=O)Cl)c1 | inactive | inactive | inactive | 7.93% (inactive) and 0.091% (inactive) | inactive | inactive | inactive | inactive |  |  | 
CC(=O)OCC1=C(C(=O)O)N2C(=O)[C@@H](NC(=O)Cc3cccs3)[C@H]2SC1 | inactive |  | inactive | 6.98% (inactive) | inactive | inactive | inactive | inactive | inactive | inactive | 
CC(C)(C)NCC(O)COc1ccccc1OCC1CCCO1 (centres undefined) | inactive |  | inactive | 0.952% (inactive) | inactive | inactive | inactive | inactive | inactive | inactive | 
O=C1Nc2ccccc2C1(c1ccc(O)cc1)c1ccc(O)cc1 | inactive |  | inactive | -14.8% (inactive) | inactive | inactive | inactive | inactive | inactive | inactive | 49 µM (active)
c1ccc2c(c1)-c1cccc3c1c-2cc1ccccc13 | inactive | inactive | inactive | 1.04% (inactive) | inactive | inactive | inactive | inactive |  | 1.91 µM (active) and inactive | 
CN(C)c1ccc(C(=C2C=CC(=[N+](C)C)C=C2)c2ccccc2)cc1 | 17.4 µM (active) and 9.52 µM (active) and 10.7 µM (active) | 3.01 µM (active) [middle of 4 runs] | 17.4 µM (active) and 21.3 µM (active) and 19 µM (active) |  | 9.77 µM (active) and 9.52 µM (active) and 7.56 µM (active) | 7.56 µM (active) [middle of 4 runs] | 6.74 µM (active) [middle of 4 runs] | inactive |  |  | 1.34 µM (active) [middle of 4 runs]
CC(=O)C1=C(C)[C@@H]2C[C@@]3(C1)[C@H](C)CC[C@H]3C2(C)C | 32.3 µM (active) and inactive | inactive | inactive | -1.5% (inactive) and -2.44% (inactive) | inactive | inactive | inactive | inactive |  |  | 
CC(C)(c1ccccc1)c1ccc(Nc2ccc(C(C)(C)c3ccccc3)cc2)cc1 | inactive | inactive |  | -27.1% (inactive) and -13.6% (inactive) | inactive | inactive | inactive | inactive | inactive | inactive | 
CCC[C@H](N[C@@H](C)C(=O)N1[C@H](C(=O)O)C[C@@H]2CCCC[C@@H]21)C(=O)OCC | inactive | inactive | inactive | 4.1% (inactive) and 12.6% (inactive) | inactive | inactive | inactive | inactive |  |  | 
CN(C)c1ccc2nc3ccc(=[N+](C)C)cc-3sc2c1 | inactive |  | 9.39 µM (active) and 19.5 µM (active) and 19 µM (active) |  | inactive | 21 µM (active) and 12.3 µM (active) and 19 µM (active) | inactive | inactive | inactive | inactive | 1.67 µM (active) and 1.55 µM (active) and 2.68 µM (active)
Cc1cccc([N+](=O)[O-])c1C(=O)O | inactive | inactive | inactive | -0.164% (inactive) | inactive | inactive | inactive | inactive |  | inactive | 
CC(C(O)c1ccc(O)cc1)N1CCC(Cc2ccccc2)CC1 (centres undefined) | inactive |  | inactive | -13.3% (inactive) | inactive | inactive | inactive | inactive | inactive | inactive | 
NCCO | inactive |  | inactive | -3.29% (inactive) and 1.65% (inactive) | inactive | inactive | inactive | inactive | inactive | inactive | 
CC(=O)N[C@@H](CS)C(=O)O | inactive | inactive | inactive | 3.06% (inactive) and 6.4% (inactive) | inactive | inactive | inactive | inactive |  |  | 
CC(N)=O | inactive |  | inactive | 14.5% (inactive) | inactive | inactive | inactive | inactive | inactive | inactive | 
CC(C)CCOCc1ccccc1 | inactive | inactive | inactive | 2.97% (inactive) | inactive | inactive | inactive | inactive |  | inactive | 
O=C(O)c1cc(Cl)cc(Cl)c1 | inactive |  | inactive | 8.11% (inactive) | inactive | inactive | inactive | inactive | inactive | inactive | 
C/C=C/c1ccc(OCC)c(O)c1 | inactive | inactive | inactive | -14.3% (inactive) and 2.47% (inactive) | inactive | inactive | inactive | inactive |  | inactive | 
CCc1ccc(C(c2ccc(CC)cc2)C(Cl)Cl)cc1 |  |  | inactive |  | inactive | inactive | inactive | inactive |  |  | 
O=C(Nc1ccccc1SSc1ccccc1NC(=O)c1ccccc1)c1ccccc1 |  |  | inactive |  | inactive | inactive and 49 µM (active) | inactive and 54.9 µM (active) | inactive | inactive | 49 µM (active) | 
CCn1c2ccccc2c2cc(N)ccc21 | inactive |  | inactive | -18.5% (inactive) and -3.18% (inactive) and -13.8% (inactive) | inactive | inactive | inactive | inactive |  | inactive | 
CCCCCC(=O)O[C@]1(C(C)=O)CC[C@H]2[C@@H]3CCC4=CC(=O)CC[C@]4(C)[C@H]3CC[C@@]21C | inactive |  |  |  | inactive | inactive | inactive | inactive |  | inactive | 24.4 µM (active)
CNC1(C)C2CCC(C2)C1(C)C (centres undefined) | inactive |  | inactive | -3.74% (inactive) |  | inactive |  | inactive | inactive |  | 
Nc1nc(=S)c2[nH]cnc2[nH]1 | inactive |  | inactive |  | inactive | inactive | inactive | inactive | inactive |  | 21.3 µM (active) and 19.5 µM (active) and 26.8 µM (active)
Oc1ccc(Cl)cc1Cc1cc(Cl)ccc1O | inactive |  | inactive |  | inactive | 49.9 µM (active) | inactive | inactive |  |  | 17.7 µM (active) and 43.6 µM (active) and 16.9 µM (active)
O=C(O)c1cn(-c2ccc(F)cc2)c2cc(N3CCNCC3)c(F)cc2c1=O | inactive |  | inactive | 4.85% (inactive) and 19.5% (inactive) | inactive | inactive | inactive | inactive |  | inactive | 
